Here are results for 13 compounds from PubChem BioAssay (NCATS).

Results filed as inconclusive are left out. Unmarked numbers belong to inactive results. Calls of active or inactive are those of the source. Calls follow the shape of the dose curve; as a rule, active = well fitted curve in the direction sought with a large enough effect; inconclusive = small, poorly fitted or top-dose-only effect, or another doubt; inactive = no such curve, though single readings can be large; an effect the other way counts as inactive or inconclusive.

In one assay the test system is CRL-7250. Kind of assay: Cytotoxic Profiling of Annotated Libraries Using Quantitative High-Throughput Screening (AID 1296008). Also: nearly all actives have a fitted effect of over 60% in size. As to max response: % is scaled to controls: 0 for no effect and ±100 for the full control effect. As to conditions: Five cell lines viability, CellTiter-Glo ATP luminescence, 48-72 h; max response: active compounds read low. The procedure, abridged: (§1)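 Cells exposed to compounds for 48 or 72 hr at 37 degrees Celsius. Viability read as ATP-coupled luminescence with CellTiter-Glo after 10 min at room temperature.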
In general terms: Cellular ATP, detected with luciferase, serves as a proxy for viable cell number.

A further assay deals with HEK293. Described as above. The following applies: Five cell lines viability, CellTiter-Glo ATP luminescence, 48-72 h; max response: active compounds read low. The procedure, abridged:
as §1

In another assay the test system is HaCat. The description is as above. The following applies: Five cell lines viability, CellTiter-Glo ATP luminescence, 48-72 h; max response: active compounds read low. The procedure, abridged: as §1
The test system of the next assay is KB-3-1. Described as above. As to conditions: Five cell lines viability, CellTiter-Glo ATP luminescence, 48-72 h; max response: active compounds read low. The method in brief:
as §1

The test system of the next assay is NIH3T3. The description is as above. As to conditions: Five cell lines viability, CellTiter-Glo ATP luminescence, 48-72 h; max response: active compounds read low. The method in brief:
as §1

A further assay relates to MCC-13. Kind of assay: qHTS assay to identify novel small-molecules to repurpose for Merkel cell carcinoma treatment (AID 1296009). Also: nearly all actives have a fitted effect of over 60% in size. The following applies: MCC and control cell lines, CellTiter-Glo viability, 72 h; series mostly up to 46 µM. The procedure, abridged:
(§2)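 CellTiter-Glo luminescence after 72 hr compound exposure at 37 degree celsius gave cell viability. Libraries NPC and MIPE were run as 8- and 11-point dose responses; RLUs normalized to DMSO (negative) and no-cell (cytotoxicity) controls.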

For a further assay, the system named is MCC-26. The assay is described as above. The following applies: MCC and control cell lines, CellTiter-Glo viability, 72 h; series mostly up to 46 µM. The method in brief: as §2
A further assay has as its system MKL-1. Described as above. As to conditions: MCC and control cell lines, CellTiter-Glo viability, 72 h; series mostly up to 46 µM. The procedure, abridged:
as §2

The next assay concerns WaGa. The assay is described as above. As to conditions: MCC and control cell lines, CellTiter-Glo viability, 72 h; series mostly up to 46 µM. The procedure, abridged: as §2
A further assay relates to UISO. The assay is described as above. As to conditions: MCC and control cell lines, CellTiter-Glo viability, 72 h; series mostly up to 46 µM. The procedure, abridged:
as §2

The subject of another assay is MKL-2. The description is as above. As to conditions: MCC and control cell lines, CellTiter-Glo viability, 72 h; series mostly up to 46 µM. The method in brief: as §2
Another assay relates to C33A. Kind of assay: Primary qHTS to identify gynecologic anti-cancer compounds using libraries of approved drugs and bioactive compounds (AID 1345084). Also: nearly all actives have a fitted effect of over 55% in size. As to conditions: Gynecologic cancer cell panel viability, ATPlite luminescence, 48 h; series mostly up to 57.5 µM. The procedure, abridged: (§3)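 Cells, 1,000 per well, were allowed to settle for 16 h at 37 C before compound addition. Five concentrations were tested for 48 h, and viability was read by ATPlite luminescence after 15 min at room temperature.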
A general note: qHTS replaces the single test concentration by a dilution series.

The test system of another assay is CASKI. The assay is described as above. The following applies: Gynecologic cancer cell panel viability, ATPlite luminescence, 48 h; series mostly up to 57.5 µM. The method in brief:
as §3

The next assay relates to Es-2. The description is as above. As to conditions: Gynecologic cancer cell panel viability, ATPlite luminescence, 48 h; series mostly up to 57.5 µM. The method in brief: as §3
The next assay has as its system HeLa. Described as above. The following applies: Gynecologic cancer cell panel viability, ATPlite luminescence, 48 h; series mostly up to 57.5 µM. The method in brief: as §3
Potency is read from the fitted curve at half-maximal effect.

`COc1ccc2cc([S+]([O-])Cc3ncc(C)c(OC)c3C)nc2c1`: the call in the assay with CRL-7250 and in the assay on KB-3-1 was inactive. In addition, the max response is 1.45% in the assay on HEK293, 3.09% with HaCat and -6.22% with NIH3T3. Also, the Potency result with MCC-13, with MCC-26, in the assay on MKL-1 and with WaGa was “inactive” in each case.
As to `CC(=O)OC[C@@H]1O[C@@H](n2ccc(=O)[nH]c2=O)[C@H](OC(C)=O)[C@H]1OC(C)=O`, the max response in the assay on CRL-7250 was -3.38%; in the assay with HEK293 it was -0.274%; with HaCat it was -10.5%; with KB-3-1, -0.144%; with NIH3T3, -12.5%. The Potency result with MCC-13, with MCC-26, in the assay with MKL-1, in the assay with UISO and with WaGa was “inactive” in each case.
With `C=CCNC1=C2C[C@@H](C)C[C@H](OC)[C@@H](O)[C@@H](C)C=C(C)[C@H](OC(N)=O)[C@@H](OC)C=CC=C(C)C(=O)NC(=CC1=O)C2=O`, the Potency in the assay with CRL-7250 was 296 nM (active); with HEK293, 935 nM (active); with HaCat, 590 nM (active); in the assay with KB-3-1 it was 105 nM (active); in the assay with NIH3T3, 526 nM (active); in the assay with MCC-13 it was 3720 nM (active). The figures for the Potency in the assay on UISO and in the assay on WaGa were 1480 nM (active) and 1660 nM (active), respectively.
As to `CN(C)c1ccc(C(=O)NCCCCCCC(=O)NO)cc1`, the Potency in the assay on CRL-7250 was 2640 nM (active); with HEK293, 1870 nM (active); in the assay on HaCat it was 4690 nM (active); with KB-3-1 it was 2350 nM (active); with NIH3T3, 3720 nM (active); with MCC-13 it was 4180 nM (active). Further, the Potency with MKL-1 was 1660 nM (active); in the assay with MKL-2, 743 nM (active); in the assay with WaGa, 662 nM (active).
For the compound `C[C@H]1O[C@H](O[C@H]2[C@H](O)[C@@H](O)[C@@H](O[C@H]3[C@H](O)[C@@H](O)C(O)O[C@H]3CO)O[C@H]2CO)[C@H](O)[C@@H](O)[C@H]1N[C@H]1C=C(CO)[C@@H](O)[C@H](O)[C@@H]1O` (stereo partly specified), the max response with CRL-7250 is 1.59%; with HaCat, -16.9%; in the assay on KB-3-1 it was 4.29%; in the assay with NIH3T3, -1.18%. In the assay on HEK293, the Potency is 9350 nM (active). Besides, the Potency result in the assay with MCC-13, in the assay with MKL-1, in the assay on MKL-2, with UISO and with WaGa was “inactive” each time.
As for `CCOC(=O)N1CCN([N+]([O-])=NOc2ccc([N+](=O)[O-])cc2[N+](=O)[O-])CC1`, the max response was -5.72% in the assay with CRL-7250 and 3.57% in the assay with HaCat. Further, the Potency in the assay on HEK293 was 3720 nM (active); with NIH3T3, 9350 nM (active); in the assay with MKL-1, 10500 nM (active); with MKL-2 it was 6620 nM (active); in the assay with WaGa, 11800 nM (active). For the same compound, the outcome with KB-3-1 was inactive.
As to `CC(C)(C)[N+]([O-])=Cc1ccc(S(=O)(=O)O)cc1S(=O)(=O)O`, the max response was 1.88% with CRL-7250; -0.289% in the assay on HEK293; -17.9% with HaCat; 9.38% with KB-3-1; 0.254% in the assay on NIH3T3. In addition, the Potency result with MCC-13, with MKL-1, with MKL-2, in the assay on UISO and in the assay on WaGa was “inactive” throughout.
On to `CC(=O)[C@]1(O)Cc2c(O)c3c(c(O)c2[C@@H](O[C@H]2C[C@H](N)[C@@H](O)[C@H](C)O2)C1)C(=O)c1ccccc1C3=O`, for which the Potency was 1480 nM (active) in the assay with CRL-7250; 132 nM (active) in the assay with HEK293; 743 nM (active) in the assay with HaCat; 469 nM (active) with KB-3-1; 264 nM (active) in the assay on NIH3T3; 662 nM (active) in the assay on MCC-13. Moreover, the Potency in the assay with MKL-1 is 148 nM (active); with MKL-2, 105 nM (active); in the assay with UISO, 590 nM (active); in the assay on WaGa, 83.3 nM (active).
As for `C=C(C)[C@@H]1CC[C@]2(C(=O)O)CC[C@]3(C)[C@H](CC[C@@H]4[C@@]5(C)CC[C@H](O)C(C)(C)[C@@H]5CC[C@]43C)[C@@H]12`, the max response in the assay with CRL-7250 is -12.6%; with HEK293, -13.5%; in the assay with HaCat it was 1.59%; with KB-3-1 it was -12.2%; with NIH3T3 it was 0.0342%. In addition, the Potency entry in the assay with MCC-13, in the assay on MKL-1, in the assay with MKL-2, in the assay on UISO and in the assay on WaGa was “inactive” throughout.
For the compound `O=C(O)C(=O)Nc1cccc(C2=NN=N[N]2)c1`, the compound was classed as inactive in the assay with CRL-7250. Besides, the max response in the assay with HEK293 is -1.4%; in the assay with HaCat, -4.6%; with KB-3-1 it was 7.57%; in the assay on NIH3T3, -1.86%. Further, the Potency result in the assay with MCC-13, in the assay with MKL-1, in the assay with MKL-2, with UISO and in the assay with WaGa was “inactive” each time.
Consider `COc1cccc2c1C(=O)c1c(O)c3c(c(O)c1C2=O)C[C@@](O)(C(=O)CO)C[C@@H]3O[C@H]1C[C@H](N)[C@@H](O)[C@H](C)O1`, for which the Potency in the assay with CRL-7250 was 1180 nM (active); in the assay with HEK293, 132 nM (active); with HaCat, 372 nM (active); in the assay with KB-3-1 it was 743 nM (active); in the assay with NIH3T3, 235 nM (active); in the assay with MCC-13, 5900 nM (active). For the same compound, the results for the Potency with MCC-26, with MKL-1 and with WaGa were 2350 nM (active), 166 nM (active) and 93.5 nM (active), respectively.
Regarding `CON=C(C(=O)N[C@@H]1C(=O)N2C(C(=O)O)=C(Cn3ccc(=N)n3CCO)CS[C@H]12)c1csc(N)n1`, the max response with CRL-7250 is -8.38%; in the assay on HEK293, -24.1%; with HaCat it was 4.51%; in the assay with NIH3T3, 1.39%. Further, in the assay on KB-3-1, the compound was classed as inactive. Further, the Potency result in the assay on MCC-13, in the assay on MKL-1, in the assay on MKL-2, in the assay on UISO and with WaGa was “inactive” each time.
`CCN(CC)Cc1ccc2cc(COC(=O)Nc3ccc(C(=O)NO)cc3)ccc2c1`: the Potency was 7430 nM (active) with CRL-7250; 418 nM (active) with HEK293; 1300 nM (active) in the assay on HaCat; 1160 nM (active) in the assay with KB-3-1; 2310 nM (active) in the assay on NIH3T3; 1870 nM (active) with MKL-1. In addition, the Potency was 590 nM (active) with MKL-2; 3720 nM (active) in the assay on UISO; 526 nM (active) with WaGa; 3550 nM (active) with C33A; 6310 nM (active) in the assay with CASKI; 6310 nM (active) with Es-2. In addition, the Potency with HeLa was 6310 nM (active).
